# Hit rate of the full screen: of about 39,000 compounds, about 3,300 (8.5%) were called active. The sample holds actives, similar compounds and a random draw of the others, so the mix is not that of the screen.
# Test system: HepG2
# Experiment: cytotoxicity call (relative viability < 0.9)
# Conditions: 10 µM
row,SMILES,cytotoxicity call
1,C[C@@H]1CN([C@H](C)CO)C(=O)Cc2cc(NC(=O)Cc3ccccc3)ccc2O[C@@H]1CN(C)Cc1ccc(-c2ccccc2)cc1,active
2,C[C@@H]1CN([C@@H](C)CO)C(=O)c2cccc(NC(=O)Nc3ccc(F)cc3)c2O[C@H]1CN(C)Cc1ccc(C(F)(F)F)cc1,inactive
3,COCCOC(=O)N1C(=O)[C@@]2(c3ccccc31)[C@H](C(=O)N1CCCCCCC1)[C@H]1C(=O)O[C@H](c3ccccc3)[C@H](c3ccccc3)N1[C@@H]2c1ccccc1OCCO,inactive
4,C[C@@H]1CCCCO[C@H](CN(C)CC2CCCCC2)[C@H](C)CN([C@H](C)CO)C(=O)c2cc(NC(=O)NC3CCCCC3)ccc2O1,active
5,COc1ccc(S(=O)(=O)Nc2ccc3c(c2)C(=O)N([C@@H](C)CO)C[C@@H](C)[C@H](CN(C)C(=O)C2CCCCC2)OCCCC[C@H](C)O3)cc1,inactive
6,C[C@@H]1CN([C@H](C)CO)C(=O)Cc2cc(NC(=O)Cn3cnnn3)ccc2O[C@H]1CN(C)S(=O)(=O)c1ccc(Cl)cc1,inactive
7,C=CC[C@@H](CC(=O)N(CCO)Cc1ccccc1)C(=O)N[C@H](COC(=O)[C@@H](CC=C)Cc1ccc(F)cc1)C(C)(C)C,inactive
8,CC(C)=CCC[C@](C)(O[C@@H]1O[C@H](CO[C@@H]2OC[C@@H](O)[C@H](O)[C@H]2O)[C@@H](O)[C@H](O)[C@H]1O)[C@H]1CC[C@]2(C)[C@@H]1[C@H](O)C[C@@H]1[C@@]3(C)CC[C@H](O[C@@H]4O[C@H](CO)[C@@H](O)[C@H](O)[C@H]4O)C(C)(C)[C@@H]3CC[C@]12C,inactive
9,C[C@@H]1CCCCO[C@@H](CN(C)Cc2ccccc2)[C@H](C)CN([C@H](C)CO)C(=O)c2cc(NC(=O)Nc3ccc(C(F)(F)F)cc3)ccc2O1,active
10,CCOn1ccnc1,inactive
11,CCCc1nn(C)c2c(=O)[nH]c(-c3cc(S(=O)(=O)N4CCN(C)CC4)ccc3OCC)nc12.O=C(O)CC(O)(CC(=O)O)C(=O)O,active
12,O=C(NC1(c2ccccc2)CC1)c1c(CN2CCC(N3CCCCC3)CC2)c(-c2cccc(C(F)(F)F)c2)nc2cc(Br)ccc12,active
13,C=C1[C@@H]2[C@H]3OC(=O)[C@@H](C)[C@@H]3[C@@H](O[C@@H]3O[C@H](CO)[C@@H](O)[C@H](O)[C@H]3O)CC(=C)[C@@H]2C[C@@H]1O,inactive
14,CCOC(=O)CCc1n[nH]c(=O)[nH]c1=O,inactive
15,C=CCOC(=O)[C@H]1[C@@H]2C(=O)O[C@@H](c3ccccc3)[C@@H](c3ccccc3)N2[C@@H](c2ccc(OCCOC(=O)[C@H]3C[C@H]4C(=O)NCC(=O)N4[C@H]3c3cccc(OCCO)c3)cc2)[C@]12C(=O)Nc1ccc(I)cc12,inactive
16,CO[C@H]1CN(C)C(=O)c2cc(NC(=O)CC(F)(F)F)ccc2OC[C@@H](C)N(S(=O)(=O)c2cn(C)cn2)C[C@H]1C,inactive
17,CC(C)NC(=O)N(C)C[C@H]1Oc2c(NC(=O)NC3CCCCC3)cccc2C(=O)N([C@@H](C)CO)C[C@H]1C,inactive
18,CC(C)C(=O)Oc1ccc(CO)cc1C(CCN(C(C)C)C(C)C)c1ccccc1.O=C(O)C=CC(=O)O (stereo unspecified),active
19,C=CCOC(=O)[C@H]1[C@@H]2C(=O)O[C@@H](c3ccccc3)[C@@H](c3ccccc3)N2[C@@H](c2ccc(OCCOC(=O)[C@H]3C[C@H]4C(=O)N[C@@H](CCCC[N+](C)(C)C)C(=O)N4[C@H]3c3ccc(O)cc3)cc2)[C@]12C(=O)Nc1ccc(I)cc12,inactive
20,C[C@H](CO)N1C[C@H](C)[C@H](CN(C)S(=O)(=O)c2ccccc2)Oc2ncc(C#Cc3ccccc3)cc2C1=O,inactive
21,C[C@H]1CN([C@@H](C)CO)C(=O)c2cc(NC(=O)Nc3ccccc3)ccc2O[C@H]1CN(C)Cc1ccc(Oc2ccccc2)cc1,inactive
22,C[C@@H]1CCCCO[C@@H](CN(C)Cc2ccc3c(c2)OCO3)[C@@H](C)CN([C@@H](C)CO)C(=O)c2cc(NC(=O)Nc3cccc4ccccc34)ccc2O1,inactive
23,C[C@H]1CN([C@@H](C)CO)C(=O)c2cc(NS(=O)(=O)c3cccs3)ccc2O[C@@H]1CN(C)S(=O)(=O)c1ccccc1,inactive
24,C[C@H]1CN([C@@H](C)CO)C(=O)c2cccc(NS(=O)(=O)c3ccccc3)c2O[C@H]1CN(C)Cc1ccc(Cl)c(Cl)c1,inactive
25,CCCCCCCCCCCCCCCC(=O)OC[C@@H](NC(=O)C(Cl)Cl)[C@H](O)c1ccc([N+](=O)[O-])cc1,inactive
26,COc1cc2c(=O)c(-c3ccc4c(c3)OCO4)coc2c2c1OC(C)(C)C=C2,active

row,SMILES,cytotoxicity call
1,C[C@H]1CN([C@@H](C)CO)S(=O)(=O)c2ccc(C#CCN(C)C)cc2O[C@H]1CN(C)C(=O)CN(C)C,inactive
2,OCCNC(=S)Nc1ccccc1,inactive
3,C[C@@H]1CCCCO[C@@H](CN(C)S(=O)(=O)c2ccccc2)[C@@H](C)CN([C@H](C)CO)C(=O)c2cc(NC(=O)Nc3ccc4c(c3)OCO4)ccc2O1,inactive
4,COc1cc2nc(N3CCN(C(=O)c4ccco4)CC3)nc(N)c2cc1OC.Cl,active
5,O=C(C[C@H]1CC[C@@H]2[C@H](COC[C@H](O)CN2C(=O)Nc2cccc(F)c2)O1)NCc1ccccc1Cl,inactive
6,C[C@@H]1CN([C@H](C)CO)C(=O)c2cc(NC(=O)Cc3ccccc3)ccc2O[C@@H]1CN(C)C(=O)Nc1cccc2ccccc12,inactive
7,C[C@@H]1CN([C@@H](C)CO)C(=O)Cc2cc(NS(=O)(=O)c3cn(C)cn3)ccc2O[C@H]1CN(C)Cc1ccc2c(c1)OCO2,inactive
8,C[C@@H]1CN([C@@H](C)CO)C(=O)c2cc(NC(=O)c3ccccc3)ccc2O[C@@H](C)CCCCO[C@H]1CN(C)C(=O)Nc1cccc2ccccc12,active
9,CC(NCCc1ccc(O)cc1)C(O)c1ccc(O)cc1.Cl (stereo unspecified),inactive
10,O=c1nc2[nH][nH]cc-2c(=O)[nH]1,inactive
11,COC(=O)[C@H]1C[C@@]2(C(=O)O)C[C@](C(=O)O)(C[C@@H](C(=O)OC)C2=O)C1=O,inactive
12,COC(=O)[C@@H]1C(=O)NC[C@H]1c1ccccc1,inactive
13,C[C@H](CO)N1C[C@H](C)[C@H](CN(C)Cc2ccc(C(=O)Nc3ccccc3N)cc2)Oc2ccc(NC(=O)Nc3ccccc3)cc2C1=O,inactive
14,C[C@H](CO)N1C[C@H](C)[C@H](CN(C)C(=O)Nc2cccc3ccccc23)Oc2ccc(NS(=O)(=O)c3ccc(Cl)cc3)cc2CC1=O,inactive
15,C[C@@H]1CCCCO[C@H](CN(C)Cc2ccc(C(F)(F)F)cc2)[C@H](C)CN([C@H](C)CO)C(=O)c2cc(NC(=O)NC3CCCCC3)ccc2O1,active
16,CCS(=O)(=O)N1C[C@]2(CN(C2)C(=O)c2ccc3c(c2)OCO3)c2c(n(c3cc(ccc23)OC)C)[C@H]1CO,inactive
17,C[C@@H]1CN([C@@H](C)CO)C(=O)Cc2cc(NC(=O)CCC(F)(F)F)ccc2O[C@@H]1CN(C)S(=O)(=O)c1cccs1,inactive
18,COc1cc(C(=O)OCCN2CCCN(CCOC(=O)c3cc(OC)c(OC)c(OC)c3)CC2)cc(OC)c1OC,inactive
19,CSc1ncc(C(=O)NN)n1C,inactive
20,C[C@@H]1CN([C@@H](C)CO)C(=O)c2cccc(NC(=O)CCCCCC(=O)Nc3ccccc3N)c2O[C@H]1CN(C)C(=O)Nc1ccccc1,inactive
21,C[C@H](CO)N1C[C@H](C)[C@@H](CN(C)Cc2ccncc2)OCCCC[C@H](C)Oc2ccc(NS(=O)(=O)c3ccc(Cl)cc3)cc2C1=O,inactive
22,C[C@@H]1CN([C@H](C)CO)C(=O)Cc2cc(NC(=O)NC3CCCCC3)ccc2O[C@H]1CN(C)S(C)(=O)=O,inactive
23,C[C@@H]1CN([C@H](C)CO)C(=O)c2cccc(NS(C)(=O)=O)c2O[C@@H]1CN(C)C(=O)Nc1ccc(F)cc1,inactive
24,COc1ccc(-n2cc(C(=O)NO)nn2)cc1,active
25,COc1cccc(C#Cc2ccc3c(c2)O[C@@H](CN(C)C(C)=O)[C@H](C)CN([C@H](C)CO)S3(=O)=O)c1,inactive
26,C[C@@H]1CCCCO[C@@H](CN(C)CC2CC2)[C@@H](C)CN([C@H](C)CO)C(=O)c2cc(NS(=O)(=O)c3cn(C)cn3)ccc2O1,inactive

row,SMILES,cytotoxicity call
1,C[C@H](CO)N1C[C@H](C)[C@H](CN(C)C(=O)Nc2ccc(C(F)(F)F)cc2)OCCCC[C@H](C)Oc2ccc(NS(=O)(=O)c3ccc(Cl)cc3)cc2C1=O,active
2,O=C(O)c1ccc2c(ccc3nn(-c4ccc(/C=C/c5ccc(-n6nc7ccc8cc(C(=O)O)ccc8c7n6)cc5S(=O)(=O)O)c(S(=O)(=O)O)c4)nc32)c1,inactive
3,CC(C)NC(=O)Nc1ccc2c(c1)C(=O)N([C@@H](C)CO)C[C@H](C)[C@@H](CN(C)CC1CCCCC1)OCCCC[C@H](C)O2,inactive
4,COCC(=O)Nc1ccc2c(c1)OC[C@@H](C)N(C(=O)c1ccccc1F)C[C@@H](C)[C@H](OC)CN(C)C2=O,inactive
5,C[C@H](CO)N1C[C@H](C)[C@@H](CN(C)Cc2ccc(C(F)(F)F)cc2)Oc2c(NC(=O)NC3CCCCC3)cccc2C1=O,inactive
6,C[C@@H]1CN([C@@H](C)CO)C(=O)c2cccc(NC(=O)Nc3ccc4c(c3)OCO4)c2O[C@@H]1CN(C)Cc1ccc(C(F)(F)F)cc1,inactive
7,CN(C)C(=O)CN1CCC2(CC1)CN(CCn1cccn1)C(=O)CO2,inactive
8,COc1ccccc1OCC(O)CO (stereo unspecified),inactive
9,COc1cccc(S(=O)(=O)N2C[C@H](O)COC[C@H]3O[C@@H](CC(=O)NCCCN4CCOCC4)CC[C@@H]32)c1,inactive
10,COCC(=O)Nc1ccc2c(c1)C(=O)N(C)[C@H]1CC[C@@H](CC(=O)NCc3ccc(OC)cc3)O[C@@H]1CO2,inactive
11,Cc1ccc(S(=O)(=O)Nc2ccc3c(c2)C(=O)N([C@@H](C)CO)C[C@H](C)[C@H](CN(C)S(=O)(=O)c2ccc(C)cc2)OCCCC[C@H](C)O3)cc1,active
12,Cc1noc(C)c1S(=O)(=O)Nc1ccc2c(c1)C(=O)N([C@H](C)CO)C[C@@H](C)[C@H](CN(C)Cc1ccc(C(F)(F)F)cc1)OCCCC[C@@H](C)O2,inactive
13,COc1ccc(NC(=O)Nc2ccc3c(c2)CC(=O)N([C@@H](C)CO)C[C@H](C)[C@H](CN(C)C(=O)Nc2ccc(C(F)(F)F)cc2)O3)cc1,active
14,C[C@H](CO)N1C[C@H](C)[C@H](CN(C)Cc2ccc(C(F)(F)F)cc2)OCCCC[C@H](C)Oc2ccc(N(C)C)cc2C1=O,inactive
15,C[C@H]1CN([C@@H](C)CO)C(=O)c2cc(NC(=O)Nc3cccc4ccccc34)ccc2O[C@@H]1CN(C)Cc1ccncc1,inactive
16,Cc1noc(C)c1S(=O)(=O)N(C)C[C@H]1OCCCC[C@H](C)Oc2ccc(N(C)C)cc2C(=O)N([C@H](C)CO)C[C@@H]1C,inactive
17,C[C@H]1CCCCO[C@@H](CN(C)S(=O)(=O)c2ccc(Cl)cc2)[C@@H](C)CN([C@@H](C)CO)C(=O)c2cc(NC(=O)CCC(F)(F)F)ccc2O1,inactive
18,C[C@@H]1CCCCO[C@@H](CN(C)CC2CC2)[C@@H](C)CN([C@H](C)CO)C(=O)c2cc(NC(=O)Nc3ccc(F)cc3)ccc2O1,inactive
19,C[C@@H]1CCCCO[C@@H](CN(C)C(=O)Nc2ccc3c(c2)OCO3)[C@H](C)CN([C@H](C)CO)C(=O)c2cc(NS(=O)(=O)c3ccccc3)ccc2O1,inactive
20,COCC(=O)Nc1c(I)c(C(=O)NC[C@@H](O)CO)c(I)c(C(=O)N(C)C[C@@H](O)CO)c1I,inactive
21,NC(=O)CN1CCCCCC1=O,inactive
22,C[C@@H]1CN([C@@H](C)CO)C(=O)Cc2cc(NC(=O)Nc3ccc(C(F)(F)F)cc3)ccc2O[C@H]1CN(C)C(=O)Nc1ccc2c(c1)OCO2,inactive
23,COc1ccc(CN(C)C[C@@H]2Oc3ccc(NC(=O)Nc4cccc5ccccc45)cc3CC(=O)N([C@H](C)CO)C[C@H]2C)cc1,inactive
24,COC(=O)[C@@]12O[C@@H]1[C@H](O[C@@H]1O[C@H](CO)[C@@H](O)[C@H](O)[C@H]1O)C[C@H]1[C@]3(C)C[C@@H](c4ccoc4)OC(=O)[C@H]3CC[C@]12C,active

# From the antibiotic and cytotoxicity screens of Wong et al. (2023)
